PubChem BioAssay
“And” between values parts separate entries of the source, which are not always exact repeats. Equal values may be shown once. A number with no mark means an inactive call. This is one part of the list. The source made the active and inactive calls. Unless noted, no stated cut-off is given here; in the data, active means inhibition above about 25%; inactive means the rest.

Columns and labels:
[1] = target: Nuclear receptor coactivator 3 (Homo sapiens) (UniProt Q9Y6Q9); experiment: NCOA3 GAL4-fusion reporter inhibition – cell-based, luminescence, quadruplicate, confirmation (AID 588792;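 active means mean inhibition over 43.08%, the solvent-only control mean plus 3 SD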;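 further: 0% = DMSO treated cells and 100% = gossypol at 36 µM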); settings: HEK293 GAL4-SRC3 luciferase reporter, at 3.6 µM, active compounds read high
[2] = system: transactivating tegument protein VP16 (Human herpesvirus 1), Gal4-VP16 luciferase reporter; experiment: repression of VP16-driven luciferase reporter – cell-based, luminescence, high throughput, counter-screen for SRC3 inhibitor project (AID 588794; in the data active means inhibition above about 30%); settings: mammalian cells, at 3.6 µM, active compounds read high
[3] = target: Nuclear receptor coactivator 1 (Homo sapiens) (UniProt Q15788); experiment: NCOA1 GAL4-fusion reporter inhibition – cell-based, luminescence, quadruplicate, confirmation (AID 588820;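 active means mean inhibition above 46.68%, the untreated control wells mean plus 3 SD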;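 further: 0% = DMSO wells and 100% = gossypol 36 µM treated wells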); settings: HEK293 GAL4-SRC1 luciferase reporter, at 3.6 µM, active compounds read high
Chain of Nuclear receptor coactivator 1 (Homo sapiens) (Q15788 whole entry, looked up, the tested form may be a part): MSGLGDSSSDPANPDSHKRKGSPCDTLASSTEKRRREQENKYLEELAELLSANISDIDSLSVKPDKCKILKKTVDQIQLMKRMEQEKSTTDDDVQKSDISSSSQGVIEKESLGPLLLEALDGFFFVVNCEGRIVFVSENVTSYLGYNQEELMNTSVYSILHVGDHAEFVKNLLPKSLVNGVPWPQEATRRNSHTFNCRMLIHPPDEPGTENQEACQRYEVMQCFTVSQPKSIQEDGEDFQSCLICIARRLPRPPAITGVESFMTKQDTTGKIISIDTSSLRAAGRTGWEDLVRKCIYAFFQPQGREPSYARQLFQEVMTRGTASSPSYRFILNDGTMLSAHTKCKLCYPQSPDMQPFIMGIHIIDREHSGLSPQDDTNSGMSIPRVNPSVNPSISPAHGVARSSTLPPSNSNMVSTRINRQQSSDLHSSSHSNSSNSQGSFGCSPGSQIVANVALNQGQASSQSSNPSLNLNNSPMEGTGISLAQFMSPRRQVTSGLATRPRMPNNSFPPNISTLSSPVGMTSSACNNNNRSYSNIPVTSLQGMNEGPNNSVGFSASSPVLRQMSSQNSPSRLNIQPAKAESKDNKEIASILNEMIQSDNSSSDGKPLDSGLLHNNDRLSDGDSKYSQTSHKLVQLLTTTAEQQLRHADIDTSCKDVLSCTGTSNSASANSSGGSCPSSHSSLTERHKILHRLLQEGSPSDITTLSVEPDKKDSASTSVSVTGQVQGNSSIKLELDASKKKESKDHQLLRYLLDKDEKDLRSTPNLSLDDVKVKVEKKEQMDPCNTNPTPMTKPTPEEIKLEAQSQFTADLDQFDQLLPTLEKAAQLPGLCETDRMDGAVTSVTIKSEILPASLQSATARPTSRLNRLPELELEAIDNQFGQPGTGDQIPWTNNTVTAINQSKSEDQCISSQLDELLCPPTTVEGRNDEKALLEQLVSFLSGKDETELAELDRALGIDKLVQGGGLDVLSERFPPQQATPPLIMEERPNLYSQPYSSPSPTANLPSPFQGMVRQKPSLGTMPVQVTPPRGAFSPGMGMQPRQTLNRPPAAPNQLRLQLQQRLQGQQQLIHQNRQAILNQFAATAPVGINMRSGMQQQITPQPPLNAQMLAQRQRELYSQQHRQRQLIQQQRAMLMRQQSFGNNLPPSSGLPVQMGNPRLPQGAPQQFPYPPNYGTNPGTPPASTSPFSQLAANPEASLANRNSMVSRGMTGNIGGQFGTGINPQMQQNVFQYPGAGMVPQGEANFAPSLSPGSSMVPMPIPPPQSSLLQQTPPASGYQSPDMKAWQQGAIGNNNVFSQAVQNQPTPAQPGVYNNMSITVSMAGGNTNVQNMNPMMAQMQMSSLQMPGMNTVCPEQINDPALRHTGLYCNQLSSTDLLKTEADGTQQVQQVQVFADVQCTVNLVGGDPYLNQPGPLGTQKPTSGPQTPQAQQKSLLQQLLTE

[4] = repression of VP16-driven luciferase reporter – cell-based, luminescence, high throughput, counter-screen for SRC1 inhibitor project (AID 588824); settings: cell-based VP16 transactivation luciferase luminescence; at 3.6 µM; active compounds read high
[5] = system: transactivating tegument protein VP16 (Human herpesvirus 1); experiment: compounds suppressing VP16-driven luciferase signal – cell-based, luminescence, single concentration, counter-screen for SRC2 inhibitor project (AID 652007; in the data active means inhibition above about 36%); settings: cell-based VP16 transactivation luciferase reporter, at 8.9 µM, active compounds read high
[6] = target: Nuclear receptor coactivator 2 (Homo sapiens) (UniProt Q15596); experiment: inhibition of GAL4-SRC2 driven luciferase expression – cell-based, luminescence, HEK293, triplicate, confirmation (AID 652008;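 active means mean inhibition above 46.5%, the solvent-only control mean plus 3 SD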;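 further: 0% = DMSO-treated cells and 100% = Gossypol at 36 µM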); settings: HEK293 GAL4-SRC2 luciferase reporter, at 8.9 µM, active compounds read high
Chain of Nuclear receptor coactivator 2 (Homo sapiens) (Q15596 whole entry, looked up, the tested form may be a part): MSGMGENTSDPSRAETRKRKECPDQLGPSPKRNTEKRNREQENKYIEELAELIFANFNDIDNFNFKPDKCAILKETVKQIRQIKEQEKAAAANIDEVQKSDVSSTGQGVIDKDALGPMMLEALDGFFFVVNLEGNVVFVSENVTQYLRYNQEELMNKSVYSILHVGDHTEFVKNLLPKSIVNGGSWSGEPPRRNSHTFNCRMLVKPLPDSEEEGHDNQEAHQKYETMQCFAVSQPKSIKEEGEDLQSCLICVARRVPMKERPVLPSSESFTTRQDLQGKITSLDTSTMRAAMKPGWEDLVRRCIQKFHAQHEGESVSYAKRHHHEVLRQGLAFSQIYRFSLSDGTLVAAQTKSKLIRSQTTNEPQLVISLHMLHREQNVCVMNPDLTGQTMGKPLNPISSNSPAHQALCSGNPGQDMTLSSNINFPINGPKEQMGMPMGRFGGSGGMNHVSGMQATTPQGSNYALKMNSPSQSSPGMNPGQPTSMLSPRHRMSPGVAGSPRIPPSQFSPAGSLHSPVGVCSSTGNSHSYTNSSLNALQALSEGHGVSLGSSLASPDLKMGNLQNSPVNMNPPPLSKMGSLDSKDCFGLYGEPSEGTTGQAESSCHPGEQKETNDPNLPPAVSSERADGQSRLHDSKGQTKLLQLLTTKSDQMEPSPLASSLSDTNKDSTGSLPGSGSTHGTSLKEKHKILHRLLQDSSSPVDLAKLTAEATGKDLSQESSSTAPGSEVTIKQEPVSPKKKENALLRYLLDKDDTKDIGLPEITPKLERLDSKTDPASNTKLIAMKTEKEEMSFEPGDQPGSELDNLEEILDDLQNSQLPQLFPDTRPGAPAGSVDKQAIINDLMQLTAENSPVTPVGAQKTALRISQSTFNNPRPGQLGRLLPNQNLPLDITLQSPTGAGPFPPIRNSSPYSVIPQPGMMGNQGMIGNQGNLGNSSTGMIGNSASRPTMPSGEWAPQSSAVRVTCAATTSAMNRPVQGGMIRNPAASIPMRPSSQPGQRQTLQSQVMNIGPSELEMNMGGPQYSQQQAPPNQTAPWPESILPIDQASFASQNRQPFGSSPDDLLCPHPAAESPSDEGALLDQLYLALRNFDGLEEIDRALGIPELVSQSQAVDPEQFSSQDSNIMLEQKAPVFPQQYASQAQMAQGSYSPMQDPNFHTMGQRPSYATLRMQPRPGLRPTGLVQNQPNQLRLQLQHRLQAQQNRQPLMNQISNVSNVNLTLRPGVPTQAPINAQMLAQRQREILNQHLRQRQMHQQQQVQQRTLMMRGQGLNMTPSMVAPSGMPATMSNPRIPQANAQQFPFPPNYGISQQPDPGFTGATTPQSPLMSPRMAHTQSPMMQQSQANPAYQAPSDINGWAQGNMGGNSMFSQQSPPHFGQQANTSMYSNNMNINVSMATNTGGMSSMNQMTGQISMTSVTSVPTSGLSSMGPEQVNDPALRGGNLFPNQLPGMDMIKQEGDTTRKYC

[7] = StAR promoter reporter inhibitors, counter-screen for LRH-1 inverse agonist project, cell-based, luminescence, high throughput (AID 651611; in the data active means inhibition above about 28%); settings: StAR promoter luciferase reporter counterscreen, at 3.6 µM, active compounds read high
[8] = target: Nuclear receptor subfamily 5 group A member 2 (Homo sapiens) (UniProt O00482); experiment: NR5A2 activity suppression in reporter cells – cell-based, luminescence, confirmation (AID 651613; in the data active means inhibition above about 42%;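 further: HEK293T cells co-transfected with LRH-1 and StAR promoter luciferase reporter; 0% = vehicle wells and 100% = parental cells lacking receptor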); settings: cell-based LRH-1 luciferase reporter, inverse agonism; at 3.6 µM; active compounds read high
Chain of Nuclear receptor subfamily 5 group A member 2 (Homo sapiens) (O00482 whole entry, looked up): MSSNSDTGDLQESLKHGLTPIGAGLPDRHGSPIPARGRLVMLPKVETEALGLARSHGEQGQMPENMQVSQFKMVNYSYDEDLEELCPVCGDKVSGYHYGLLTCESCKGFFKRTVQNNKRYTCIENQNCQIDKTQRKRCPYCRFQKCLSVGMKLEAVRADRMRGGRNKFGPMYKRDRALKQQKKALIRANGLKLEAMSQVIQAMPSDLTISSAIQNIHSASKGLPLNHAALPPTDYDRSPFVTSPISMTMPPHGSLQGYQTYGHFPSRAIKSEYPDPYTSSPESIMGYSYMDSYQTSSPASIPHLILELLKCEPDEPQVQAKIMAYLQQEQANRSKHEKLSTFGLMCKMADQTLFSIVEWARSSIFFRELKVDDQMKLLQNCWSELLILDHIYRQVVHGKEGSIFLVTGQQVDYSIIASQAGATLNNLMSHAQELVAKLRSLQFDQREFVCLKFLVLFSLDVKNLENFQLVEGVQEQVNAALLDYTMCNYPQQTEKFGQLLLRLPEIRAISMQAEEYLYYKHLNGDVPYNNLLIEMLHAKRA

[9] = target: Steroidogenic factor 1 (Homo sapiens) (UniProt Q13285); experiment: inverse agonism at SF1 nuclear receptor – cell-based, luminescence, high throughput, counter-screen for LRH-1 inverse agonist project (AID 651614; in the data active means inhibition above about 44%;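 further: cells cotransfected with StAR promoter reporter and SF1 expression vector; 0% = vehicle on cells with receptor and 100% = vehicle on cells lacking receptor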); settings: cell-based SF1 luciferase reporter, at 3.6 µM, active compounds read high
Chain of Steroidogenic factor 1 (Homo sapiens) (Q13285 whole entry, looked up, the tested form may be a part): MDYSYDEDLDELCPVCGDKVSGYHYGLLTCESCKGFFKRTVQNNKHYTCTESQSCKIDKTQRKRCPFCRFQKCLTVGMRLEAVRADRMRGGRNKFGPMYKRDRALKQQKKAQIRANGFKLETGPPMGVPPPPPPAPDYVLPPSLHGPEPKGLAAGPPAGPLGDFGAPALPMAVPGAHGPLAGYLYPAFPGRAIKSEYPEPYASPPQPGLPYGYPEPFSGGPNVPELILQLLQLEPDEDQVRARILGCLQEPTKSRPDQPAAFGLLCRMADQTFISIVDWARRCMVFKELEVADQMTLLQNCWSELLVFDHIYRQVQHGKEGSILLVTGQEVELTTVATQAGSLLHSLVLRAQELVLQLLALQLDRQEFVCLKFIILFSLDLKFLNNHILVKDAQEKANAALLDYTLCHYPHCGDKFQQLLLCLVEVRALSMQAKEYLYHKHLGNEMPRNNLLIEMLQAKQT

[10] = compounds suppressing VP16-driven luciferase signal – cell-based, luminescence, high throughput, counter-screen for LRH-1 inverse agonist project (AID 651615; in the data active means inhibition above about 33%); settings: Gal4-VP16 luciferase reporter cells, at 3.6 µM, active compounds read high
[11] = VP16-driven transactivation reporter suppression – cell-based, luminescence, HEK293, counter-screen for COUP-TFII antagonist project (AID 687007; in the data active means inhibition above about 13%); settings: HEK293 Gal4-VP16 luciferase reporter, at 8.5 µM, active compounds read high
[12] = target: COUP transcription factor 2 (Homo sapiens) (UniProt P24468); experiment: retest of COUP-TFII reporter suppressors – cell-based, luciferase reporter, HEK293, triplicate, confirmation (AID 687008;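 active means mean inhibition over three repeats above a set limit taken from the earlier primary screen, cut at about 38% in these data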;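 further: 100% = cells given the luciferase reporter alone without the COUP-TF2 vector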); settings: HEK293 NGFI-A luciferase reporter, luminescence; at 8.5 µM; active compounds read high
Chain of COUP transcription factor 2 (Homo sapiens) (P24468 whole entry, looked up): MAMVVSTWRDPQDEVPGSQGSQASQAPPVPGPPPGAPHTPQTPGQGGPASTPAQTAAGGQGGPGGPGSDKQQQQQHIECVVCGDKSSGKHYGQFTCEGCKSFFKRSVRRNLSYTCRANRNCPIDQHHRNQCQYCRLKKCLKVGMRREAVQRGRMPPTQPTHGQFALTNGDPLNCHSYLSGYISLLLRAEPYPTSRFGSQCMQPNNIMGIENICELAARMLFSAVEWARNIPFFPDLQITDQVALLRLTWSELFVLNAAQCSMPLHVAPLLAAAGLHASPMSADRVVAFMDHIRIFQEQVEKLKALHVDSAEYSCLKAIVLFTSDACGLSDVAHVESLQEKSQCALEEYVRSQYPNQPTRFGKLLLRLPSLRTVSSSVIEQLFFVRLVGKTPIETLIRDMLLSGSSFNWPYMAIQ

Row | SMILES | inhibition [1] | inhibition [2] | inhibition [3] | inhibition [4] | inhibition [5] | inhibition [6] | inhibition [7] | inhibition [8] | inhibition [9] | inhibition [10] | inhibition [11] | inhibition [12]
1 | Cc1noc(/C=C/c2ccccn2)c1[N+](=O)[O-] | 54.6% (active) | 47.8% (active) | 48.4% (active) | 37% (active) | 25.9% | 29.3% |  |  |  |  |  | 
2 | COc1ccc(/C=C/C(=O)Nc2ccccc2C(=O)O)cc1OC | -1.26% | -3.34% | -73.2% | -29.6% | 26.9% | 37.8% |  |  |  |  |  | 
3 | O=C(NC1CCCCC1)C(c1cccnc1)N(C(=O)CCl)c1cccc(Cl)c1 (configuration not stated) | 61.6% (active) | 26.8% | 33.4% | 17.5% | 39.6% (active) | 56.3% (active) |  |  |  |  |  | 
4 | NNC(=O)c1cc2ccccc2cc1O | 67.7% (active) | 12.8% | 37.5% | 19.3% | 16.4% | 77.8% (active) |  |  |  |  |  | 
5 | CCCC(=O)N1CCN(c2ccc(NC(=O)c3cc4ccccc4o3)cc2Cl)CC1 | -3.22% | 5.64% | -6.77% | 6.71% | 35.5% (active) | 27.2% |  |  |  |  |  | 
6 | c1csc(CNc2ncnc3ccc(-c4ccoc4)cc23)c1 | 62.6% (active) | 41.1% (active) | 34.6% | 37% (active) | 5.65% | 37.1% |  |  |  |  |  | 
7 | CN(C)c1ccc(/C=C/c2nc3ccccc3s2)cc1 | 30.4% | 28.4% | 18.7% | 12.9% | 77.1% (active) | 84% (active) |  |  |  |  |  | 
8 | CCC(=O)NC(c1ccc(C)cc1)c1ccc2cccnc2c1O (configuration not stated) | 55.7% (active) | 38.1% (active) | 45.3% | 53.4% (active) | -3.42% | 24.4% |  |  |  |  |  | 
9 | COc1ccc2cc3c(N)nn(C(=O)Cc4c[nH]c5ccccc45)c3nc2c1 | 82.3% (active) | 66.2% (active) | 69% (active) | 63.9% (active) | 31.8% | 73.2% (active) | 51.1% (active) | 64.7% (active) | 55.5% (active) | 83.3% (active) |  | 
10 | Cc1c(C(C)NC(=O)c2cc(COc3cccc4cnccc34)on2)cnn1C (configuration not stated) | 32.4% | 40.4% (active) | 38.3% | 33.8% (active) | 7.45% | 46.9% (active) |  |  |  |  |  | 
11 | CCc1nc(N)nc(N)c1-c1ccc(Cl)c([N+](=O)[O-])c1 | 56.7% (active) | 24.9% | 58.2% (active) | 25% | 28.1% | 24.5% |  |  |  |  |  | 
12 | COc1ccc2ncn(-c3ccccc3)c2c1 | 49.2% (active) | 32.7% (active) | 46.1% | 23.7% | -12.1% | 38.2% |  |  |  |  |  | 
13 | Brc1cccc(CSc2nnc(-c3ccncc3)o2)c1 | 45.8% (active) | 35.2% (active) | 44.4% | 26.9% (active) | 0.08% | 27.6% |  |  |  |  |  | 
14 | CC1CCCCN1c1ncnc(N)c1[N+](=O)[O-] (configuration not stated) | 61.7% (active) | 35.2% (active) | 50.6% (active) | 36.8% (active) | 4.43% | 44.8% |  |  |  |  |  | 
15 | COC(=O)CCn1nnc(-c2ccc(C(C)C)cc2)n1 | 55.4% (active) | 38.7% (active) | 40.5% | 35.6% (active) | 58.8% (active) | 92.6% (active) | 48.7% (active) | 55% (active) | 46.7% (active) | 39.9% (active) |  | 
16 | CNc1ncnc(Sc2nc(N)nc3nc[nH]c23)c1[N+](=O)[O-] | 47.1% (active) | 20.2% | 26.8% | 14.4% |  |  |  | 52.6% (active) | 25.1% |  |  | 
17 | CC1(C)CC(N2CCN(C(c3ccccc3)c3ccccc3)CC2)=CC(=[N+]2CCCCC2)C1 | 91% (active) | 87.8% (active) | 69.5% (active) | 87.8% (active) |  |  | 80.6% (active) | 110% (active) | 94.8% (active) | 94.7% (active) | 24.1% (active) | 86.3% (active)
18 | CC1(C)Cc2c(ccc3ccccc23)C(=O)N1 | 55.7% (active) | 37.2% (active) | 55% (active) | 23.7% | -22.7% | 32.1% |  |  |  |  |  | 
19 | CS(=O)(=O)N(CCC#N)Cc1ccc(/C=C2\C(=O)Nc3ccccc32)o1 | 55.2% (active) | 37.4% (active) | 52.9% (active) | 29.3% (active) | 4.75% | 11.8% |  |  |  |  |  | 
20 | CC(=O)Nc1nc(-c2ccc3c(c2)CC(C)N3C(=O)C2CC2)c(C)s1 (configuration not stated) | 72.6% (active) | 58.6% (active) | 50.6% (active) | 62.7% (active) | -4.55% | 41.8% |  |  |  |  |  | 
21 | COc1ccc(C2=Nn3c(nnc3-c3ccncc3)SC2)cc1 | 65.2% (active) | 48.6% (active) | 57.8% (active) | 37% (active) | 12.8% | 39.8% |  |  |  |  |  | 

Row | SMILES | inhibition [1] | inhibition [2] | inhibition [3] | inhibition [4] | inhibition [5] | inhibition [6] | inhibition [7] | inhibition [8] | inhibition [9] | inhibition [10] | inhibition [11] | inhibition [12]
22 | CCCn1c(C)cc(C(=O)CN2C(=O)c3ccccc3S2(=O)=O)c1C | 70.8% (active) | 60.4% (active) | 45.7% | 55% (active) | 62.8% (active) | 80.5% (active) | 67% (active) | 36% | 62.4% (active) | 51.2% (active) |  | 
23 | COc1ccc(C(=O)CN2C(=O)c3ccccc3S2(=O)=O)cc1 | 57.4% (active) | 57.1% (active) | -21.8% | 55.6% (active) | 72.1% (active) | 78.4% (active) |  |  |  |  |  | 
24 | CC1=C(C(=O)OCc2ccc3c(c2)OCO3)C(c2ccc(Cl)cc2)NC(=O)N1 (configuration not stated) | 86% (active) | 74.7% (active) | 69.2% (active) | 74.8% (active) | 29.9% | 46.3% |  |  |  |  |  | 
25 | CCc1ccc(/C=C2\SC(=S)N(CCCC(=O)NCCCN3CCOCC3)C2=O)cc1 | 42.4% | 21.1% | 35.1% | 8.83% | 82.6% (active) | 93.6% (active) |  |  |  |  |  | 
26 | CCCCN(c1ccccc1)c1ncnc(N)c1[N+](=O)[O-] | 72.2% (active) | 57.6% (active) | 64.5% (active) | 48.5% (active) | 17.4% | 44.7% |  |  |  |  |  | 
27 | COc1cc2ccccc2ccc1=NO | 60.1% (active) | 38% (active) | 56.5% (active) | 32.9% (active) | 19.7% | 59.6% (active) |  |  |  |  |  | 
28 | Cc1c([N+](=O)[O-])c2ccc(O)cc2n1-c1ccccc1 | 53.5% (active) | 31.6% (active) | 55.4% (active) | 30.1% (active) | 2.8% | 35.8% |  |  |  |  |  | 
29 | COc1ccc2[nH]c3c(c2c1)CC(C)NC3=O (configuration not stated) | 73% (active) | 49.7% (active) | 67.3% (active) | 52.2% (active) | 14.3% | 41.6% |  |  |  |  |  | 
30 | O=C(CCl)N(C1CCCC1)C1CCS(=O)(=O)C1 (configuration not stated) | 71.6% (active) | 42.4% (active) | 58.3% (active) | 38.2% (active) | 30.6% | 63.6% (active) |  |  |  |  |  | 
31 | CCOc1cc(CNc2ccc3c(c2)OCCO3)cc(Br)c1OCC | 25.4% | 20.9% | -11.6% | 20.8% | -27.7% | -1.58% |  |  |  |  |  | 
32 | COc1ccc(-c2cncnc2-c2ccc(OC)cc2O)cc1 | 58.9% (active) | 36.3% (active) | 57.1% (active) | 35% (active) | 14.3% | 42.5% |  |  |  |  |  | 
33 | COc1ccc(/C=C2/SC(=S)N(CCCC(=O)Nc3ccccc3C(=O)O)C2=O)cc1 | 22% | 11.6% | -7.34% | 7.32% | 66.5% (active) | 72.3% (active) |  |  |  |  |  | 
34 | COc1ccc(C(=O)C(CN2CCOCC2)c2ccccc2)cc1 (configuration not stated) | 1.7% | 20.9% | 0.8% | 20.6% | 6.4% | 35% |  |  |  |  |  | 
35 | CN1CCN(c2ccc(NC(=O)N3CCc4ccccc43)cc2)CC1 | 32.5% | 13.4% | -43.7% | -20.3% | -18.3% | 53.1% (active) |  |  |  |  |  | 
36 | c1ccc(CNc2ncnc3ccccc23)cc1 | 47% (active) | 44.9% (active) | 17.6% and 34.3% | 34.9% (active) and 44% (active) | 14% | 48.8% (active) |  |  |  |  |  | 
37 | CC(C)(C)OC(=O)NCCCCCNC(=O)c1nc[nH]c1C(=O)NCCCCCNC(=O)OC(C)(C)C | 5.02% | 13.7% | -20% | 35.1% (active) | 24.2% | 34.1% |  |  |  |  |  | 
38 | O=[N+]([O-])c1ccc2ncnc(N3CCN(Cc4ccc5c(c4)OCO5)CC3)c2c1 | 74.2% (active) | 53.2% (active) | 64.4% (active) | 64.9% (active) | 8.73% | 54.2% (active) |  |  |  |  |  | 
39 | CC(C)(C)c1ccc(C(=O)NCCOc2ccccc2F)cc1 | 10.1% | -2.97% | -61% | -47.6% | -20.4% | 47.8% (active) |  |  |  |  |  | 
40 | COc1ccc(CC(=O)Nc2cccc(-c3nnc(-c4ccccc4)o3)c2)cc1OC | 10.5% | 32.9% (active) | -12.5% | 41.1% (active) | 27.1% | 68.5% (active) |  |  |  |  |  | 
41 | COc1ccccc1/C=C/C(=O)c1c2c(c(C)[nH]c1=O)CCCC2 | 46.6% (active) | 49.9% (active) | 59% (active) | 44.1% (active) | 34.1% | 39% |  |  |  |  |  | 
